Results as given in PubChem BioAssay AID624167 (Sanford-Burnham Center for Chemical Genomics, 2012).

Assay: inhibition of PEG-3 promoter-driven reporter – cell-based, HeLa, luciferase, CREF/GAPDH counter-screen panel, dose response (AID 624167)
Conditions: CREF/GAPDH counter-screens; run 1, dose range 1, at 100 µM (top of the series)

SMILES | inhibition [%]
CCc1ccc(/C=C2\SC(=S)N(CCCC(=O)NC3=NCCS3)C2=O)cc1 | 79.8
CCCC(=O)NC(c1ccc(N(C)C)cc1)c1ccc2cccnc2c1O (stereo not drawn) | 25.9
CN(C(=O)COC(=O)/C=C/c1cccc([N+](=O)[O-])c1)C1CCS(=O)(=O)C1 (stereo not drawn) | 26
NS(=O)(=O)c1ccc(CCNc2nn3c(-c4ccc(F)c(Cl)c4)cnc3s2)cc1 | 73.4
COc1ccccc1Nc1nc(-c2sc(NC(=O)c3ccco3)nc2C)cs1 | 18
CN1OC[C@@H]2CN(S(=O)(=O)c3cccc(C(F)(F)F)c3)[C@H](c3ccc(-c4cc5ccccc5o4)cc3)C[C@@H]21 | 70.1
CN(C)c1c([N+](=O)[O-])cc(N2C(=O)C=CC2=O)cc1[N+](=O)[O-] | 98.9
C/C(=N\NC(=O)c1cc(C2CC2)nc2ccccc12)c1ccc(O)cc1O | 22.7
C=C1CC2(OC1=O)c1ccccc1CCc1ccccc12 | 100
CC(C)CCCCCCCCCCCCC(=O)NCC(=O)NC1C(O)C(O)C(Nc2ncnc3nc[nH]c23)OC1C(O)CO (stereo not drawn) | 94.6
O=C(Nc1ccc(Cc2ccncc2)cc1)c1ccc([N+](=O)[O-])o1 | 88.7
Cc1cc(C)c2sc(NNC(=O)c3ccc(S(=O)(=O)N4CCc5ccccc5C4)cc3)nc2c1 | 58.6
Cc1ccccc1CNC(=O)C1CCCN(c2nnc(C)c3c(C)n(-c4ccccc4)nc23)C1 (stereo not drawn) | 97.3
O=C(N/N=C\c1c(O)ccc2ccccc12)c1ccc(Cn2cccn2)o1 | 34.1
C=CCn1c(C)cc(C(=O)COc2ccc(C)nc2[N+](=O)[O-])c1C | 51.5
CCCC(=O)NC(c1ccc(Cl)cc1)c1ccc2cccnc2c1O (stereo not drawn) | 70.4
Cc1ccc(OCC(=O)c2cc(C)n(-c3ccccc3)c2C)c([N+](=O)[O-])n1 | 73

SMILES | inhibition [%]
CCCCCCCNC(=O)C1(CC2CC(c3cccc(Br)c3)=NO2)CCNCC1 (stereo not drawn) | 95
CCc1ccc(/C=C2\SC(=S)N(CCCC(=O)Nc3ccccn3)C2=O)cc1 | 78.8
Cc1ccc(C(C[N+](=O)[O-])Sc2ccc(N)cc2)cc1 (stereo not drawn) | 98.3
Cc1cccc(OCC(=O)NCC(=O)N/N=C/c2cc(Br)cc(Br)c2O)c1 | 67.3
Cc1cc(C)c(C)c(S(=O)(=O)N2CCN(C(=O)c3cc(=O)[nH]c4ccccc34)CC2)c1C | 71.8
Cc1oc(-c2ccc3c(c2)OCCO3)cc1C(=O)O | 98.6
O=C(CCSc1nc2ccccc2s1)N/N=C/c1c(O)ccc2ccccc12 | -10.4
O=c1c2ccccc2sc2nc(CCl)nn12 | 100
C=CCn1c(COc2ccccc2)nnc1SC(C)C(=O)N/N=C/c1cc(Cl)ccc1O (stereo not drawn) | 65
CS(=O)(=O)Nc1cccc(NC(=O)C2Cc3c(-c4cccc(F)c4)ccnc3O2)c1 (stereo not drawn) | 74.9
CN(C)S(=O)(=O)c1ccc(-c2csc(N/N=C/c3ccc(O)cc3)n2)cc1 | 91.3
CC(=O)c1sc2c(c1OC(=O)c1ccc(Cl)cc1Cl)c(=O)n(-c1ccccc1)c(=S)n2-c1ccccc1 | 85.9
CCc1ccn2cc(-c3ccc4c(c3)OCO4)nc2c1 | 92.7
CCCCCCN1C=C/C(=C\C=C(C#N)C#N)c2ccccc21 | 50.3
CC(=O)NC(c1ccc(Cl)cc1)c1ccc2cccnc2c1O (stereo not drawn) | 69.3
COc1cc(OC)c2cc(C(=O)N/N=C/c3ccccc3O)[nH]c2c1 | 79.9
